# Laboratory results from PubChem BioAssay (EPA / NIEHS).
# Where “and” joins values, the source holds several entries; their conditions need not be identical. Equal entries are not always repeated. Inconclusive results are not listed. Some compounds were tested as several samples or in several runs, with calls that do not always agree. Calls of active or inactive are those of the source. The calls were made as follows, unless noted: active = hit-call score of the fitted dose curve at least 0.9, where 1 is the maximum; inactive = score below 0.9.
# How the values were obtained:
# [1] = target: human Vitamin D Receptor (VDR), VDR (gene 7421) (UniProt P11473); experiment: ATG_VDR_TRANS: Attagene TRANS-FACTORIAL HepG2 Assay for human Vitamin D Receptor (VDR) (AID 2283022; active = hit-call score of the fitted dose curve at least 0.9, where 1 is the maximum)
# human Vitamin D Receptor (VDR), VDR (gene 7421), sequence (P11473 whole entry, looked up, the tested form may be a part): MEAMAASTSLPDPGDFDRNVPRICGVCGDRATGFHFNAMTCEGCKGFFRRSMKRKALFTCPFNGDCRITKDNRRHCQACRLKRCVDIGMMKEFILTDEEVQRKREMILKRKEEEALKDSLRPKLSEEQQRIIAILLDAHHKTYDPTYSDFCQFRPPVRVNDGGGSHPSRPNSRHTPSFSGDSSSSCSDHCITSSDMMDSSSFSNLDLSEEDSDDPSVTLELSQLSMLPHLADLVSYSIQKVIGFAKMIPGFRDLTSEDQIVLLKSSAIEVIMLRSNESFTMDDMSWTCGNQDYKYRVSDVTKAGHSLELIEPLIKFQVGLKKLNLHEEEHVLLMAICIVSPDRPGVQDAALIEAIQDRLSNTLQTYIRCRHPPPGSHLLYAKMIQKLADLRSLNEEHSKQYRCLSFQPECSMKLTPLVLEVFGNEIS
# Outline: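 HepG2 cells were transiently transfected with GAL4-UAS reporter units and a chimeric VDR-Gal4 construct, then dosed for 24 hours. Reporter mRNA was quantified by RT-PCR, fluorescent labeling, HpaI digestion and capillary electrophoresis; gain of signal analysed vs DMSO.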
# [2] = read-out: Interleukin-8 (IL8), CXCL8 (gene 3576); experiment: BSK_3C_IL8: BioMAP Diversity Plus: 3C Assay for Interleukin-8 (IL8) Biomarker Activity (AID 2283020); conditions: primary human endothelial cells (HUVEC); actives raise or lower the signal
# Outline: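 Using DMSO-treated wells as the baseline, bidirectional curve fitting was applied to ELISA-measured IL-8 from human umbilical vein endothelial cultures sampled 24 h after compound addition.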
# [3] = read-out: Monokine induced gamma interferon (MIG), CXCL9 (gene 4283); experiment: BSK_3C_MIG: BioMAP Diversity Plus: 3C Assay for Monokine induced gamma interferon (MIG) Biomarker Activity (AID 2283021); conditions: primary human endothelial cells (HUVEC); actives raise or lower the signal
# Outline: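 ELISA-measured MIG in dosed HUVEC 3C cultures at 24 h, analysed by bidirectional fitting with DMSO defining baseline activity.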
# [4] = BSK_3C_SRB: Viability Assessment in the BioMAP Diversity Plus: 3C Assay (AID 2283023); conditions: primary human endothelial cells (HUVEC);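 also: fitted both ways against DMSO so a hit may be signal rise or drop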
# Outline: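 Human umbilical vein endothelial cells in the 3C system, treated 24 h. Total protein measured by 0.1% sulforhodamine B staining after 10% TCA fixation, read at 560 nm; bidirectional fit versus DMSO.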
# [5] = read-out: Matrix Metallopeptidase 1 (MMP1), MMP1 (gene 4312); experiment: BSK_BE3C_MMP1: BioMAP Diversity Plus: BE3C Assay for Matrix Metallopeptidase 1 (MMP1) Biomarker Activity (AID 2283024); conditions: primary human bronchial epithelial cells; actives raise or lower the signal
# Outline: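 In this multiplexed primary-cell system, human bronchial epithelium received chemicals for 24 h before an ELISA for MMP1. Values reflect bidirectional fits normalised to the DMSO baseline.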
# [6] = read-out: Pselectin, SELP (gene 6403); experiment: BSK_4H_Pselectin: BioMAP Diversity Plus: 4H Assay for Pselectin Biomarker Activity (AID 2283026); conditions: primary human endothelial cells (HUVEC); actives raise or lower the signal
# Outline: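 Bidirectional fits against DMSO gave the endpoint. Cells: primary human umbilical vein endothelium, chemical-treated for 24 h before ELISA detection of P-selectin.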
# [7] = BSK_4H_SRB: Viability Assessment in the BioMAP Diversity Plus: 4H Assay (AID 2283027); conditions: primary human endothelial cells (HUVEC);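 also: cells exposed to compound for 24 h before staining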
# Outline: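 Cytotoxicity read-out in primary human endothelial cells: after 24 h compound exposure, cells were TCA-fixed (10%), stained with 0.1% SRB and absorbance taken at 560 nm. Values fitted in both directions relative to DMSO.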
# [8] = BSK_BE3C_SRB: Viability Assessment in the BioMAP Diversity Plus: BE3C Assay (AID 2283028); conditions: primary human bronchial epithelial cells
# Outline: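 Human bronchial epithelial primary cells in confluent culture, 24 h after chemical dosing; total protein by 0.1% SRB staining after 10% TCA fixation, read at 560 nm. Bidirectional fitting versus DMSO baseline.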
# [9] = read-out: Thrombomodulin, THBD (gene 7056); experiment: BSK_3C_Thrombomodulin: BioMAP Diversity Plus: 3C Assay for Thrombomodulin Biomarker Activity (AID 2283029); conditions: primary human endothelial cells (HUVEC); actives raise or lower the signal
# Outline: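 In a multiplexed primary-cell system, human umbilical vein endothelium received chemical and was assayed 24 h later for thrombomodulin by ELISA. Parallel cultures were SRB-stained (0.1% SRB after 10% TCA fixation, read at 560 nm) to flag cytotoxicity.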
# [10] = read-out: Urokinase-type plasminogen activator receptor (uPAR), PLAUR (gene 5329); experiment: BSK_4H_uPAR: BioMAP Diversity Plus: 4H Assay for Urokinase-type plasminogen activator receptor (uPAR) Biomarker Activity (AID 2283030); conditions: primary human endothelial cells (HUVEC); actives raise or lower the signal
# Outline: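 Human umbilical vein endothelial cells in the 4H system, 24 h after chemical dosing. Cell-surface uPAR measured by ELISA, fitted in both directions versus DMSO; cytotoxicity checked by SRB total protein in parallel cultures.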
# [11] = read-out: Human Leukocyte Antigen - DR isotype (HLADR), HLA-DRA (gene 3122); experiment: BSK_BE3C_HLADR: BioMAP Diversity Plus: BE3C Assay for Human Leukocyte Antigen - DR isotype (HLADR) Biomarker Activity (AID 2283032); conditions: primary human bronchial epithelial cells; actives raise or lower the signal
# Outline: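 BioMAP BE3C format: human bronchial epithelium, 24 h compound treatment, ELISA detection of HLA-DR, with bidirectional analysis relative to DMSO.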
# [12] = read-out: Vascular cell adhesion molecule 1 (VCAM1), VCAM1 (gene 7412); experiment: BSK_4H_VCAM1: BioMAP Diversity Plus: 4H Assay for Vascular cell adhesion molecule 1 (VCAM1) Biomarker Activity (AID 2283033); conditions: primary human endothelial cells (HUVEC); actives raise or lower the signal;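 also: cell-surface VCAM-1 protein measured by ELISA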
# Outline: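 In this human endothelial (HUVEC) system, biomarker ELISA was run 24 h after compound addition, and total protein in parallel wells was assessed by SRB at 560 nm; DMSO served as negative control.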
# [13] = read-out: Interferon-gamma inducible Protein 10 (IP10), CXCL10 (gene 3627); experiment: BSK_BE3C_IP10: BioMAP Diversity Plus: BE3C Assay for Interferon-gamma inducible Protein 10 (IP10) Biomarker Activity (AID 2283034); conditions: primary human bronchial epithelial cells; actives raise or lower the signal
# Outline: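 BE3C cells (human bronchial epithelial, primary); 24 h exposure; ELISA for IP-10; DMSO-referenced bidirectional fit.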
# [14] = read-out: Monokine induced gamma interferon (MIG), CXCL9 (gene 4283); experiment: BSK_BE3C_MIG: BioMAP Diversity Plus: BE3C Assay for Monokine induced gamma interferon (MIG) Biomarker Activity (AID 2283035); conditions: primary human bronchial epithelial cells; actives raise or lower the signal;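 also: MIG protein measured by ELISA in BE3C cultures after 24 h of dosing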
# Outline: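 ELISA quantified MIG after 24 h exposure of primary bronchial epithelial cultures, analysed in both directions relative to DMSO. Cytotoxicity tracked in parallel cultures by sulforhodamine B staining.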
# [15] = read-out: Plasminogen activator inhibitor-1 (PAI1), SERPINE1 (gene 5054); experiment: BSK_BE3C_PAI1: BioMAP Diversity Plus: BE3C Assay for Plasminogen activator inhibitor-1 (PAI1) Biomarker Activity (AID 2283037); conditions: primary human bronchial epithelial cells; actives raise or lower the signal
# Outline: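 In this multiplexed primary-cell system, bronchial epithelial cells receive test chemical and are sampled at 24 h. PAI-1 is read by ELISA, with DMSO serving as negative control for bidirectional fitting.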
# [16] = read-out: urokinase plasminogen activator (uPA), PLAU (gene 5328); experiment: BSK_BE3C_uPA: BioMAP Diversity Plus: BE3C Assay for urokinase plasminogen activator (uPA) Biomarker Activity (AID 2283038); conditions: primary human bronchial epithelial cells; actives raise or lower the signal;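 also: uPA protein level quantified by ELISA in cell cultures; uPA read one day after compound addition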
# Outline: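 Primary human bronchial epithelial cells, uPA measured by ELISA 24 h after dosing. Bidirectional change relative to DMSO; cytotoxicity checked in parallel cultures by sulforhodamine B total-protein staining.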
# [17] = read-out: Urokinase-type plasminogen activator receptor (uPAR), PLAUR (gene 5329); experiment: BSK_BE3C_uPAR: BioMAP Diversity Plus: BE3C Assay for Urokinase-type plasminogen activator receptor (uPAR) Biomarker Activity (AID 2283039); conditions: primary human bronchial epithelial cells; actives raise or lower the signal;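 also: cells exposed to compound for one day before measurement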
# Outline: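 Chemically treated human bronchial epithelial cells (lung primary) are assayed for uPAR by ELISA after 24 h, with data fitted in both directions using DMSO as negative control.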
# [18] = read-out: Vascular endothelial growth factor receptor 2 (Homo sapiens) (UniProt P35968); experiment: BSK_4H_VEGFRII: BioMAP Diversity Plus: 4H Assay for Vascular endothelial growth factor receptor 2 (VEGFR2) Biomarker Activity (AID 2283031); conditions: primary human endothelial cells (HUVEC); actives raise or lower the signal
# Outline: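 Primary human umbilical vein endothelial cells (4H system), 24 h exposure; cell-surface VEGFR2 measured by ELISA. Bidirectional fitting versus DMSO; cytotoxicity checked in parallel by SRB total-protein staining.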
smiles,measurement,setting,value
Cc1ccccc1S,outcome,[1],inactive
O=C(O)c1cccc(Cl)n1,outcome,[1],inactive
CC1=CC[C@@H](C(C)(C)O)CC1,outcome,[1],inactive
CCCC1CCOC(C)S1 (centres undefined),outcome,[1],inactive
CCCCCCCCCCCCCCCCCC(=O)OCCCCCCCCCCCCCC(C)C,outcome,[1],inactive
CC(C)CCOC(=O)CC(C)C,outcome,[1],inactive
CCCCOCC(C)OCC(C)O (centres undefined),outcome,[1],inactive
CCCO[Si](OCCC)(OCCC)OCCC,outcome,[2],inactive
same,outcome,[3],inactive
same,outcome,[4],inactive
same,outcome,[5],inactive
same,outcome,[6],inactive
same,outcome,[7],inactive
same,outcome,[8],inactive
same,outcome,[9],inactive
same,outcome,[10],inactive
same,outcome,[11],inactive
same,outcome,[12],inactive
same,outcome,[13],inactive
same,outcome,[14],inactive
same,outcome,[15],inactive
same,outcome,[16],inactive
C=C(C)C(=O)OCCC(C)OC(=O)C(=C)C (centres undefined),outcome,[1],inactive
CCCO,outcome,[1],inactive
CC(C)CCCC(C)(C)O,outcome,[2],inactive
same,outcome,[3],inactive
same,outcome,[4],inactive
same,outcome,[5],inactive
same,outcome,[6],inactive
same,outcome,[7],inactive
same,outcome,[8],inactive
same,outcome,[9],inactive
same,outcome,[10],inactive
same,outcome,[11],inactive
same,outcome,[12],inactive
same,outcome,[13],inactive
same,outcome,[14],inactive
same,outcome,[15],inactive
same,outcome,[16],inactive
same,outcome,[17],inactive
CC(=O)c1ccc(C)cc1,outcome,[2],inactive
same,outcome,[3],inactive
same,outcome,[4],inactive
same,outcome,[5],inactive
same,outcome,[6],inactive
same,outcome,[7],inactive
same,outcome,[8],inactive
same,outcome,[9],inactive
same,outcome,[10],inactive
same,outcome,[11],inactive
same,outcome,[12],inactive
same,outcome,[13],inactive
same,outcome,[14],inactive
same,outcome,[15],inactive
same,outcome,[16],inactive
C=COCC1CCC(COC=C)CC1 (centres undefined),outcome,[1],inactive
CCCC1CCC(=O)CC1,outcome,[1],inactive
CCC(C)(CCCC(C)C)OC(C)=O (centres undefined),outcome,[1],inactive
COc1ccc(N)c(C)c1,outcome,[1],inactive
CCCCCCOc1ccc(O)cc1,outcome,[1],inactive
CN(C)C(=O)Nc1ccccc1,outcome,[1],inactive
CCNC(=S)NCC,outcome,[1],inactive
Nc1cc([N+](=O)[O-])ccc1C(=O)O,outcome,[1],inactive
C=CC(C)(CCC=C(C)C)OC(=O)CC (centres undefined),outcome,[1],inactive
CC1=CC(O)CC(C)(C)C1 (centres undefined),outcome,[1],inactive
O=C(O)C(F)(F)C(F)(F)C(F)(F)C(F)(F)C(F)(F)C(F)(F)C(F)(F)C(F)F,outcome,[2],inactive
same,outcome,[3],inactive
same,outcome,[4],inactive
same,AC50,[5],11.5 µM (active) and 35.9 µM (active)
same,AC50,[6],19.5 µM (active)
same,outcome,[6],inactive
same,outcome,[7],inactive
same,outcome,[8],inactive
same,outcome,[9],inactive
same,outcome,[10],inactive
same,AC50,[11],12.5 µM (active) and 3.23 µM (active)
same,outcome,[12],inactive
same,AC50,[13],30 µM (active) and 38.3 µM (active)
same,outcome,[14],inactive
same,outcome,[15],inactive
same,outcome,[16],inactive
same,outcome,[17],inactive
CCO[Si](CC)(OCC)OCC,outcome,[1],inactive
CC1=CC[C@@H]2C[C@H]1C2(C)C,outcome,[1],inactive
CCn1cc(C(=O)O)c(=O)c2ccc(C)nc21,outcome,[2],inactive
same,outcome,[3],inactive
same,outcome,[4],inactive
same,outcome,[5],inactive
same,outcome,[6],inactive
same,outcome,[7],inactive
same,outcome,[8],inactive
same,outcome,[9],inactive
same,outcome,[10],inactive
same,outcome,[18],inactive
same,outcome,[11],inactive
same,outcome,[12],inactive
same,outcome,[13],inactive
same,outcome,[14],inactive
same,outcome,[15],inactive
same,outcome,[16],inactive
NC(=O)c1cccnc1,outcome,[1],inactive
CCCCCCCCSCc1cc(C)c(O)c(CSCCCCCCCC)c1,outcome,[1],inactive
CCCCOCCOC(=O)c1ccccc1C(=O)OCCOCCCC,outcome,[1],inactive
O=Cc1ccccc1O,outcome,[1],inactive
